Measured values reported in PubChem BioAssay AID624417 (National Center for Advancing Translational Sciences (NCATS), 2012).
The whole screen tested about 410,000 compounds, of which about 6,400 (1.6%) were called active. Not shown: some 20% with an inconclusive outcome. Calls follow the shape of the dose curve; as a rule, active = well fitted inhibition curve with a large enough effect; inconclusive = small, poorly fitted or top-dose-only effect; inactive = no such curve, though single readings can be large or run the other way. The entries come from a sample that favours actives as a whole.

Target: Glucagon-like peptide 1 receptor (Homo sapiens) (UniProt P43220)
Sequence (P43220 whole entry, looked up): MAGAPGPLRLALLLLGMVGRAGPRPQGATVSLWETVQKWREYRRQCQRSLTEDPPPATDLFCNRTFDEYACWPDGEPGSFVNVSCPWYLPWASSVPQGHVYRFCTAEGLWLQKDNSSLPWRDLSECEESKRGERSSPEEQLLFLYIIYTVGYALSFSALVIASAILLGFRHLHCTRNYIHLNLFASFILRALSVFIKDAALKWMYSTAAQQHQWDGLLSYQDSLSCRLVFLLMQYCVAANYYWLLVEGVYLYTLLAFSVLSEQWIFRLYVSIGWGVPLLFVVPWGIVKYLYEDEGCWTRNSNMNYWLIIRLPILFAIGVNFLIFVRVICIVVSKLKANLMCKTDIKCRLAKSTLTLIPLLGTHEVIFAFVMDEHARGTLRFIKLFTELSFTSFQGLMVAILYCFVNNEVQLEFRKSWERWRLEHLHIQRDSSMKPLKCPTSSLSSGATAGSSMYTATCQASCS
Experiment: qHTS of GLP-1 Receptor Inverse Agonists (Inhibition Mode); also: nearly all actives have a fitted effect of over 55% in size
Details: HEK293 GLP-1R CRE-luciferase, luminescence, 24 h, GLP-1R form is constitutively active; series mostly up to 38.3 µM; activity change, negative = inhibition: at the top concentration
How it was run: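 Cells are plated, allowed 12 hours at 37 deg C, then treated with compounds for 24 hr before luciferase detection reagent is added and luminescence is read after 12 min at room temperature. The HEK293 line carries constitutively active GLP-1R with a cAMP-responsive reporter.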
% is scaled to controls: 0 for no effect and ±100 for the full control effect; potency is read from the fitted curve at half-maximal effect.

Row | Compound | activity change, negative = inhibition | Potency
1 | CCCC(=O)NC(Nc1ccccc1OC)C(Cl)(Cl)Cl (configuration not stated) | 0% (inactive) | 
2 | CC1(C)C(C=C(Cl)Cl)C1C(=O)N(Cc1ccc(Cl)cc1)C1CCS(=O)(=O)C1 (configuration not stated) |  | 8.91 µM (active)
3 | O=c1cc(CN2CCN(c3cccc(Cl)c3)CC2)c2cc3c(cc2o1)CCCC3 | 0% (inactive) | 
4 | CC(C)Nc1nc(N(c2ccccc2)c2ccccc2)nc(-n2ccnc2)n1 | 0.283% (inactive) | 
5 | CC(=O)Nc1ccc(NC(=O)c2cc3sccc3n2Cc2ccc(F)cc2)cc1 | -19.9% (inactive) | 
6 | COC(=O)c1ccc(Oc2nc(Nc3ccc(F)cc3)nc(N3CCCC3)n2)cc1 | 2.41% (inactive) | 
7 | COC(=O)c1sccc1S(=O)(=O)N(CC(=O)Nc1ccc(C)c(F)c1)c1ccc(C)c(C)c1 |  | 8.91 µM (active)
8 | O=C(CN1CCN(Cc2ccccc2)CC1)Nc1ccc(F)c(F)c1 | -20.9% (inactive) | 
9 | O=C(Cc1ccc([N+](=O)[O-])cc1)NCCS(=O)(=O)N1CCN(c2ccccc2)CC1 | -2.98% (inactive) | 
10 | COn1c(-c2ccc(Cl)cc2Cl)nc2ncccc21 | 3.04% (inactive) | 
11 | CCN(Cc1ccncc1)C(=S)Nc1ccccc1C | -2.47% (inactive) | 
12 | CCOc1ccccc1/C=N/Nc1nc2ccccc2o1 | 4.76% (inactive) | 
13 | CCNC(=O)c1cc2c(c(-c3cccc(-c4cncnc4)c3)n1)[C@H](CCO)N(C(C)=O)C2 | 0% (inactive) | 
14 | COc1cccc(N2CCN(CC(=O)Nc3ccnn3C3CCCC3)CC2)c1 | -24.6% (inactive) | 
15 | CCc1nc2ccc(C(=O)N3CCC(O)(Cc4ccccc4)CC3)cn2c1N(C)C(=O)Cc1ccccc1 | -20% (inactive) | 
16 | C[C@H]1CN([C@@H](C)CO)C(=O)CCCn2cc(nn2)CO[C@@H]1CN(C)S(=O)(=O)c1ccccc1C#N | 6.64% (inactive) | 
17 | CC1(C(=O)NS(=O)(=O)c2cccs2)CCN1C(=O)Cc1ccc(-c2ccccc2)cc1 (configuration not stated) | -22.6% (inactive) | 
18 | Cc1c(Cl)cccc1NC(=S)NCc1ccc2c(c1)OCO2 | -32.5% (inactive) | 
19 | CC(C)c1ccc(NC(=S)NNc2ccc(Cl)c(C(=O)O)c2)cc1 | -22.4% (inactive) | 
20 | Nc1ncnc2c1ncn2[C@@H]1O[C@H](C(=O)N2CCSC2)[C@@H](O)[C@H]1O | 0.629% (inactive) | 
21 | O=S1(=O)CC(N2CCN(Cc3ccccc3F)CC2)CN1Cc1cn(Cc2ccccc2)nn1 (configuration not stated) | 0.366% (inactive) | 
22 | CCN(CC)C(=O)C(C)N1c2cccc3cccc(c23)S1(=O)=O (configuration not stated) | -23.4% (inactive) | 
23 | c1ccc2c(CCN3CCNC[C@H]3Cc3cccc4ccccc34)cccc2c1 | -11.6% (inactive) | 
24 | COc1cccc(CNC(=O)c2n[nH]c3ccccc23)c1 | 4.09% (inactive) | 
25 | Cc1ccccc1OCC(=O)Nc1ccc2c(c1)ncn2C | 17.7% (inactive) | 

Row | Compound | activity change, negative = inhibition | Potency
26 | CCOC(=O)N(C)c1c(CC)nc2c(OCc3ccccc3C(=O)OC)cccn12 | 13.9% (inactive) | 
27 | Cc1ccc(NC(=S)N/N=C2/CCCc3c(C)cc(C)cc32)cc1 | 6.24% (inactive) | 
28 | COC(=O)[C@]12CCCCC=C1N(Cc1ccco1)C(=O)[C@H](CC(=O)NCCCCc1ccccc1)C2 | -33.9% (inactive) | 
29 | CCOc1ccccc1-c1cc(C(=O)N2CCOCC2)c2ccccc2n1 | -1.25% (inactive) | 
30 | CC(=O)Nc1cnc(-c2ccc(O)cc2C)cn1 | 18.2% (inactive) | 
31 | COc1cc2nnn(-c3ccncc3)c2cc1OC | 25.3% (inactive) | 
32 | CN1OC[C@@H]2CN(C(=O)C(C)(C)C)[C@H](c3ccc(-n4ccnc4)cc3)C[C@@H]21 | 13.5% (inactive) | 
33 | COCCNC(=S)N(Cc1cccnc1)Cc1ccc(OC)c(OC)c1 | 14.6% (inactive) | 
34 | O=C(Nc1ccc(Cl)cc1)C1Cc2c(-c3ccc4c(c3)OCO4)ccnc2O1 (configuration not stated) |  | 11.2 µM (active)
35 | Cc1noc(C)c1C(=O)N1CCC1(C)C(=O)NS(=O)(=O)c1ccc(C#N)cc1 (configuration not stated) | 15.3% (inactive) | 
36 | C=CCC[C@H](Cc1ccc(F)cc1)C(=O)OC[C@@H](NC(=O)[C@@H](CC=C)CC(=O)N[C@H](CO)Cc1ccccc1)C(C)(C)C |  | 7.94 µM (active)
37 | Cc1nc(C(F)(F)F)ccc1C(=O)N1CCC1(C)C(=O)NS(=O)(=O)c1ccc(F)cc1F (configuration not stated) | 4.33% (inactive) | 
38 | C=CCOC(=O)N1CCC2CC1c1cc(-c3ccc(OC)cc3)ccc12 (configuration not stated) |  | 10 µM (active)
39 | O=C(O)c1ccccc1-c1cccc2nncn12 | 12% (inactive) | 
40 | CN(C)CCCn1c(SCCN2C(=O)c3ccccc3C2=O)nc2ccccc2c1=O | 0.122% (inactive) | 
41 | COc1ccc(NC(=O)CSc2nnnn2-c2cccc(OC)c2)cc1 | 6.73% (inactive) | 
42 | COc1ccc(OC)c(NC(=O)C2CCCN2S(=O)(=O)c2ccc3c(c2)CC(C)N3C(C)=O)c1 (configuration not stated) | 52.3% (inactive) | 
43 | CCC1=Nc2cc(C(=O)NCCN3CCCC3)ccc2Sc2ccc(C)cc21 |  | 3.55 µM (active)
44 | CCCC/C=C/c1cccc2nncn12 | 5.17% (inactive) | 
45 | Cc1cccc(C)c1-n1nnnc1C1(C)CCC(=O)N1CCOc1ccccc1 (configuration not stated) | 6.38% (inactive) | 
46 | CCCNC(=O)c1cc(C2CCCCN2S(=O)(=O)c2cn(C)cn2)on1 (configuration not stated) | 14.7% (inactive) | 
47 | CC1(C(=O)NCc2ccccc2)CSCC(=O)N1CCCn1ccnc1 (configuration not stated) | 0.0455% (inactive) | 
48 | O=C(C[C@H]1CC[C@@H](NC(=O)c2ccncc2)[C@@H](CO)O1)NCC1CC1 | 19.3% (inactive) | 
49 | O=C(C=CC(=O)Nc1ccc(F)cc1F)Nc1ccc(F)cc1F | 16.9% (inactive) | 
50 | CCN(CCN(C)C)C(=O)c1ccc2nc(C)c(N(C)C(=O)CCc3ccccc3)n2c1 | 12.2% (inactive) | 

Row | Compound | activity change, negative = inhibition | Potency
51 | O=C(NCCC1CCCCN1S(=O)(=O)c1ccc(F)cc1)C(=O)NC1CC1 (configuration not stated) | -11.8% (inactive) | 
52 | CCNC(=O)C1CCCN(C(=O)c2ccc(OC)cc2OC)CC1 (configuration not stated) | 20.1% (inactive) | 
53 | COc1ccc(NC(=O)[C@H](NC(=O)[C@@H]2Cc3ccccc3CN2)c2ccccc2)cc1 | -22.4% (inactive) | 
54 | O=C1c2ccccc2C(=O)c2c1cccc2N1CCN(CCO)CC1 | 0% (inactive) | 
55 | O=C1CCC(=O)N1CCC(=O)N(C(=O)NC1CCCCC1)C1CCCCC1 | 9.57% (inactive) | 
56 | CCCNC(=O)c1cc(C2CCCCN2C(=O)OC)on1 (configuration not stated) | 33.7% (inactive) | 
57 | Cc1ccc(CCNC(=O)C2CCN(c3nnc(-n4cccc4CNc4ccc(C)cc4)s3)CC2)cc1 |  | 4.47 µM (active)
58 | Cc1cccc(C)c1NC(=O)CN1CCN(c2ccc(F)cc2)CC1 | 2.26% (inactive) | 
59 | CC(=O)N1C[C@@H](CO)[C@@H](N(C)C(=O)c2ccco2)C[C@H]1c1ccccc1 | 17.5% (inactive) | 
60 | CN1OC[C@@H]2CN(C(=O)c3ccc(-c4ccccc4)cc3)[C@H](c3ccc(-c4cccc(F)c4)cc3)C[C@@H]21 | -7.58% (inactive) | 
61 | Cc1ccc(-c2noc(CCC(=O)Nc3ccccc3N3CCN(C)CC3)n2)cc1 |  | 11.2 µM (active)
62 | Cc1cccc2nc(-c3ccc(Cl)s3)c(Nc3ccc4c(c3)OCCO4)n12 |  | 10 µM (active)
63 | COCCNC(=O)C1CCCN(Cc2ccccc2Cl)CC1 (configuration not stated) | 5.05% (inactive) | 
64 | O=C(NCc1ccccn1)[C@@H]1CCCN1C(=O)[C@@H]1CCCN1C(=O)c1ccccc1 | 21% (inactive) | 
65 | Nc1ncnc2c1ncn2[C@@H]1O[C@H](CNC(=O)[C@H](N)Cc2cccnc2)[C@@H](O)[C@H]1O | 21.7% (inactive) | 
66 | CCc1ccc(N(CC(=O)NCc2cccnc2)S(=O)(=O)c2ccccc2)cc1 | -16.9% (inactive) | 
67 | COCCCNC(=O)c1ccc(-c2c(C)noc2C)c2ccoc12 | -5.17% (inactive) | 
68 | COc1ccc(/C=N/Nc2ncnc3sc4c(c23)CCCC4)cc1O |  | 10 µM (active)
69 | Cc1cccc(S(=O)(=O)N(C)C[C@H]2OCc3cnnn3CCCC(=O)N([C@@H](C)CO)C[C@H]2C)c1 | 9.44% (inactive) | 
70 | CCN1CCCC1CNC(=O)c1ccc2c(c1)NC(=O)/C(=C\c1ccccc1F)S2 (configuration not stated) |  | 11.2 µM (active)
71 | CCCc1nc(NCc2ccc3c(c2)OCO3)c2nnn(Cc3ccccc3Cl)c2n1 | -31.5% (inactive) | 
72 | O=C(NCc1ccccc1)C1=C[C@@H](C2CCCCC2)C[C@@H](OCc2ccc(CO)cc2)O1 |  | 10 µM (active)
73 | COc1ccccc1C(=O)NC(=S)NC12CC3CC(CC(C3)C1)C2 | -32.2% (inactive) | 
74 | O=S(=O)(c1cccc(C(F)(F)F)c1)N1CCN(c2cnccn2)CC1 | -8.51% (inactive) | 
75 | CC(=O)Nc1cncc(-c2ccccc2CO)n1 | 7.46% (inactive) | 

Row | Compound | activity change, negative = inhibition | Potency
76 | Cc1nc2ccc(NC(=O)C3CCCCC3)cc2s1 | 7.04% (inactive) | 
77 | COc1ccc(NC(=O)c2cc(-c3ccc(C)o3)nc3ccccc23)cc1 | -24.4% (inactive) | 
78 | Cc1ccccc1S(=O)(=O)N1[C@@H](c2cccc(Cl)c2)C(C(=O)OC(C)(C)C)=CC[C@H]1c1ccc(Cl)cc1 | 26% (inactive) | 
79 | COc1ccc(S(=O)(=O)NC(=O)C2(C)CCN2C(=O)c2ccccc2CCc2ccccc2)cc1 (configuration not stated) | -12.1% (inactive) | 
80 | Cc1ccc(CN2CCc3nc(N4CCN(C)CC4)ncc3C2)cc1 |  | 7.94 µM (active)
81 | CN(Cc1ccccc1)C(=O)COC(=O)c1ccccc1Nc1ccccc1 |  | 12.6 µM (active)
82 | Cc1cccc(C)c1NC(=O)CNC(=O)c1ccc(N2CCOCC2)c([N+](=O)[O-])c1 | 13.7% (inactive) | 
83 | CC1(C(=O)O)CCN1C(=O)/C=C/c1ccccc1 (configuration not stated) | 3.55% (inactive) | 
84 | CCN(CC)CCN(C(=O)c1ccc2c(c1)CCCC2)c1nc2c(OC)cccc2s1 |  | 11.2 µM (active)
85 | CCC(C(=O)NC(C)(C)C)n1c(-c2ccccc2)nc2ccccc21 (configuration not stated) | -19% (inactive) | 
86 | CC(=O)Nc1cccc(/C(C)=N/NC(=O)c2c(-c3ccccc3Cl)noc2C)c1 | 4.71% (inactive) | 
87 | CCOC(=O)c1c(NC(=S)SC)sc(C(=O)N2CCc3ccccc3C2)c1C | 2.98% (inactive) | 
88 | CC(C)Oc1c(Br)cc(Br)cc1/C=N/NC(N)=S |  | 2.51 µM (active)
89 | COCC(=O)N1CCCC(C(=O)c2ccc(C(F)(F)F)cc2)C1 (configuration not stated) | 4.28% (inactive) | 
90 | Cc1nc(NC(=O)C23CCC(C)(C(=O)O2)C3(C)C)sc1C (configuration not stated) | -14.9% (inactive) | 
91 | O=[N+]([O-])c1ccc(N2CCOCC2)cc1 | 2.47% (inactive) | 
92 | CC(=O)Nc1cccc(-c2csc(Nc3cccc(C)n3)n2)c1 | 83.8% (inactive) | 
93 | COc1cccc(C2c3[nH]c4ccccc4c3CCN2Cc2cccc(C)n2)c1 (configuration not stated) |  | 11.2 µM (active)
94 | O=C1[C@H]2[C@@H](c3ccc(F)cc3)N3C(=O)N(c4ccc(C(F)(F)F)cc4)C(=O)[C@@]3(Cc3ccccc3)[C@H]2C(=O)N1C1CCCCC1 |  | 2.24 µM (active)
95 | Cc1cc(S(=O)(=O)Nc2ccc(C(=O)NCC(c3ccco3)N3CCCC3)cc2)ccc1F (configuration not stated) | -14.3% (inactive) | 
96 | O=C(COC(=O)c1ccc(S(=O)(=O)N2CCCCCC2)cc1)Nc1ccccc1C(F)(F)F | 22% (inactive) | 
97 | O=C(c1ccc(Cl)cc1)c1ccc(OCC(O)CN2CCCCC2)cc1 (configuration not stated) |  | 5.01 µM (active)
